Test results from PubChem BioAssay AID504558 (Broad Institute, 2011).
Among all 350,000 compounds or so, about 2,400 (0.69%) were called active. For the sample, actives were picked, then their nearest neighbours and some compounds at random. Unmarked numbers belong to inactive results. Rule as the data show it: active = inhibition above about 41%; inconclusive = no clear call, values can overlap the other calls; inactive = below that.

Assay: EBV LMP1-driven NF-kappaB luciferase reporter inhibitors, primary screen, cell-based, luminescence, single point (AID 504558);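 also: 0% = neutral control wells and 100% = reference inhibitor control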
Conditions: LMP1-induced NF-kappaB luciferase reporter cells, at 12.5 µM, stronger effect = higher value

| Structure (SMILES) | inhibition |
| --- | --- |
| CCc1nnc(NC(=O)c2cc(S(=O)(=O)N3CCN(CC)CC3)ccc2Cl)s1 | 68.4% (active) |
| COc1ccc(-c2cnc3c(c2)C(=O)N([C@H](C)CO)C[C@@H](C)[C@H](CN(C)Cc2ccccc2)O3)cc1 | -7.99% |
| CC(=O)N1CCCc2cc(S(=O)(=O)N3CCCC(C(=O)N4CCN(c5cccc(Cl)c5)CC4)C3)ccc21 (stereo not given) | 42.1% (active) |
| O=C(COc1ccc(S(=O)(=O)Nc2cccc(C(F)(F)F)c2)cc1)N1CCOCC1 | 5.55% |
| C[C@H]1Cn2cnc(C(=O)N[C@@H](Cc3c[nH]c4ccccc34)C(=O)OC(C)(C)C)c2C(=O)N1 | -25.3% |
| COc1ccc(S(=O)(=O)N2CCC(C(=O)NCCC(=O)Nc3ccccc3OC)CC2)cc1 | 1.21% |
| CCCCCCc1cc2cc(-c3nnc(-c4ccccc4)o3)c(=O)oc2cc1O | 52% (active) |
| O=C(CSCc1ccccc1)N1CCc2ccccc21 | -29.9% |
| CCOC(=O)c1c(C)[nH]c(C)c1S(=O)(=O)NCCCc1ccco1 | -0.931% |
| COc1cc(C(=O)N2CCOC23CCN(Cc2ccccc2)CC3)cc(OC)c1OC | 4.75% |
| CC[C@]1(C(=O)OC)[C@H]2C(=O)N(Cc3ccccc3)C(=O)[C@H]2[C@H]2CN=C(SCc3ccc(Cl)cc3)N21 | 87.9% (active) |
| CC(C)[C@H](NC(=O)c1ccccc1F)C(=O)Nc1cccc(S(=O)(=O)N2CCOCC2)c1 | -8.03% |
| Cc1ccc([C@H]2C[C@H](O)[C@@H](n3cc(COC(=O)c4ccccc4)nn3)CN2CC2CCCCC2)cc1 | 4.84% |
| CCN1C[C@@H]2[C@@H]3C(=O)N(Cc4ccccc4)C(=O)[C@@H]3[C@](Cc3ccccc3)(C(=O)OC)N2C1=NC1CCCCC1 | 0.675% |
| COc1cc(SC)ccc1C(=O)Nc1nc(C)cs1 | 77% (active) |
| Cc1cccc(S(=O)(=O)N(C)C[C@H]2OCc3cnnn3CCCC(=O)N([C@@H](C)CO)C[C@H]2C)c1 | 2.93% |
| Cc1noc(C)c1S(=O)(=O)N(C)C[C@H]1OCCCC[C@@H](C)Oc2ccc(NC(=O)CCCN(C)C)cc2C(=O)N([C@H](C)CO)C[C@@H]1C | -4.38% |
| CC1CN(C(=O)c2cccc(NS(=O)(=O)c3ccc(Br)cc3)c2)CC(C)O1 (stereo not given) | 0.834% |
| CCN(C(=O)Nc1cccc2ccccc12)c1ccccc1 | 2.61% |
| COc1ccccc1NC(=O)c1ccc2nc(N3C(=O)CCC3=O)sc2c1 | -13.5% |
| CCCCCC(=O)N1C[C@H](O)[C@@H](n2cc(COC(=O)c3ccccc3)nn2)C[C@@H]1c1ccc(C)cc1 | -2.09% |
| CCOC(=O)C1CCN(C(=O)CC2C(=O)N(Cc3ccccc3)C(C)c3nc4ccccc4n32)CC1 (stereo not given) | 14.1% |
| CN(C)/C=C1\C=C(c2ccccc2)OC1=O | -8.13% |

| Structure (SMILES) | inhibition |
| --- | --- |
| CC(C)N=C1CCCC1C(=S)SSC(=S)C1CCCC1=NC(C)C (stereo not given) | 24.4% |
| Cc1cc(=O)[nH]c(=S)[nH]1 | 80.5% (active) |
| CCCn1c(N)c(C(=O)CSc2nnc(Cc3cccs3)n2C2CC2)c(=O)[nH]c1=O | 0.699% |
| CC(=O)c1ccc(Oc2cc(C)nc(-n3nc(C)cc3C)n2)cc1 | 89.4% (active) |
| CCOC(=O)c1cc(-c2sc(NC(=O)c3ccccc3)nc2C)n(Cc2ccccc2)n1 | 12.1% |
| C#CCN(C[C@@H]1[C@@H](OC(=O)NC2CC2)[C@@H](OC(=O)NC2CC2)Cn2c(=O)ccc(=O)n21)S(=O)(=O)c1ccc(C)cc1 | 4.07% |
| CC(C)C(C)NC(=O)COc1nc2ccccc2nc1N(C)C1CCCCC1 (stereo not given) | -16% |
| OC(COc1ccc2c(c1)CCC2)CN1CCN(c2cccc(Cl)c2)CC1 (stereo not given) | -1.09% |
| COc1cccc(/C=N/NC(=O)c2[nH]nc3c2CCc2ccccc2-3)c1O | 69.4% (active) |
| CC1(c2cccc(N)c2)OCCO1 | -20.7% |
| C[C@H]1CN([C@@H](C)CO)C(=O)CCCn2cc(nn2)CO[C@@H]1CN(C)C(=O)Nc1ccccc1 | -0.0595% |
| CCCCCCCCCCOC(=O)C[N+](C)(C)CC1CCCCC1O (stereo not given) | 51% (active) |
| Nc1nnn(CC(=O)N/N=C/c2ccc(O)cc2)n1 | -8.43% |
| Brc1ccc2ncnc(NCc3cccnc3)c2c1 | 27.2% |
| O=C(Nc1ccccc1Cl)/C(Cl)=C(\Cl)S(=O)c1ccccc1 (stereo not given) | 69.1% (active) |
| Cc1ccc(-c2cn3cc(C)ccc3n2)cc1 | 82% (active) |
| Cc1ccc([C@H]2N[C@]3(CCCN(Cc4ccccc4)C3=O)[C@H]3C(=O)N(Cc4ccccc4)C(=O)[C@@H]23)cc1 | 4.09% |
| C[C@H]1CN([C@@H](C)CO)C(=O)CCCn2cc(nn2)CO[C@@H]1CN(C)S(=O)(=O)c1cccs1 | 5.02% |
| O=C(CSc1nc2cc3c(cc2c(=O)n1CCC1=CCCCC1)OCO3)NCc1ccco1 | 44.3% (active) |
| COc1cc(CNC2CCCC2)c(Br)cc1OCc1ccccc1 | -15.5% |
| COc1cccc(/C=N\Nc2nncc(-c3ccccc3)n2)c1 | -5.65% |
| COc1cc2ccc(C(C)=O)c(O)c2cc1OC | 3.32% |
| C[C@H]1CN([C@@H](C)CO)C(=O)CCCn2cc(nn2)CO[C@@H]1CN(C)S(=O)(=O)c1ccc(-c2ccccc2)cc1 | 1.8% |

| Structure (SMILES) | inhibition |
| --- | --- |
| COC(=O)C(C)NC(=O)COc1ccc2ccccc2c1 (stereo not given) | -5.65% |
| Cc1ccc(NC(=O)c2cccc(S(=O)(=O)N3CCCc4ccccc43)c2)nc1 | 16.9% |
| O=C(O)C(=Cc1ccc([N+](=O)[O-])cc1)CCc1ccccc1 | 2.53% |
| CC(C)CCC(=O)Nc1cc(S(=O)(=O)N2CCOCC2)ccc1N1CCCC1 | 0.721% |
| CC(=O)CC[C@@H](C)O[C@@H]1OC(C)[C@H](O)CC1O (stereo not given in full) | 85.2% (active) |
| O=c1oc2ccccc2cc1-c1cn(-c2ccccc2)c(=S)[nH]1 | 73.5% (active) |
| Cc1nc2ccccn2c(=O)c1NC(=O)c1ccc(Br)o1 | 1.95% |
| COc1cc(-c2nnc(NC(=O)CS(=O)(=O)c3ccc(Cl)cc3)o2)cc(OC)c1OC | 3.37% |
| COc1ccc(-c2cn3ccc(C)cc3n2)cc1 | 48.2% (active) |
| C=CCNc1cnn(-c2ccc(C)cc2)c(=O)c1Cl | -12.1% |
| COc1cccc(-c2nnc(NC(=O)c3ccc(S(=O)(=O)N(CC(C)C)CC(C)C)cc3)o2)c1 | 44.9% (active) |
| Cc1ccc(CS(=O)(=O)c2ncc(Cl)c(C(=O)Nc3nnc(C)s3)n2)cc1 | 85.8% (active) |
| Clc1cccc(-c2nc(NCC3CCCO3)c3ccccc3n2)c1 (stereo not given) | -0.333% |
| COc1cc2ccccc2cc1C(=O)Nc1ccccc1C | -76.9% |
| O=NN(CCCl)C(=O)NCCc1cccc[n+]1[O-] | 1.36% |
| O=C1CCC(C(=O)OCC(=O)Nc2ccc(OC(F)F)cc2)=NN1 | -2.22% |
| C[C@H](CO)N1C[C@H](C)[C@@H](CN(C)Cc2ccc3c(c2)OCO3)OCc2cnnn2CCCC1=O | 4.06% |
| O=C(N/N=C/c1ccccn1)c1cccc(NC(=O)c2ccc(Cl)cc2)c1 | -0.655% |
| COc1ccccc1-n1c(SCC(=O)Nc2ccc(Cl)cc2)nc(O)c(Cc2ccccc2)c1=O | -7.65% |
| CCCCCOC(=O)c1ccc(N2C(=O)C3C4C=CC(C4)C3C2=O)cc1 (stereo not given) | 0.71% |
| COCCNC(=O)CSc1nc(N)c(NC(=O)c2ccco2)c(=O)[nH]1 | 2.34% |
| C[C@@H]1CN([C@H](C)CO)C(=O)CCCn2nncc2CO[C@@H]1CN(C)S(=O)(=O)c1cccc(C#N)c1 | 1.72% |
| N#CCCC(C#N)(c1cccnc1)N1CCOCC1 (stereo not given) | 2.43% |

| Structure (SMILES) | inhibition |
| --- | --- |
| CCn1c(SCC(=O)N2CCCC2=O)nc2ccccc21 | 6.54% |
| CC[C@]1(C(=O)OC)[C@H]2C(=O)N(Cc3ccccc3)C(=O)[C@H]2[C@H]2CN=C(SCc3ccc(C#N)cc3)N21 | 61.8% (active) |
| Cc1cccc(NC(=O)/C=C/c2ccc3c(c2)OCO3)n1 | -23.8% |
| CCc1noc(C)c1C(=O)OCC(=O)c1ccc(NC(=O)CC(C)C)cc1 | 7.07% |
| COc1ccc(/C=C2\SC(=S)N(CCC(=O)N3CCOCC3)C2=O)cc1OC | 9.24% |
| O=C1CC[C@@H](C(=O)N2CSC[C@@H]2C(=O)Nc2ccc(C(F)(F)F)cc2)N1 | -8.12% |
| CCc1c(N=O)c(-c2ccccc2)n(O)[n+]1[O-] | -1.78% |
| O=C(OCC(=O)N1CCCCCC1)c1cccc(Cl)c1Cl | -36.1% |
| CCOC(=O)/C(=C\c1ccc([N+](=O)[O-])cc1)C(=O)c1cc(C(C)=O)c(Nc2ccccc2)s1 | 55.7% (active) |
| CC(=O)Nc1ccc2c3c(ccc([N+](=O)[O-])c13)CC2 | 3.38% |
| CC(Sc1ccc(S(=O)(=O)N2CCN(C)CC2)cn1)C(=O)NC1CCCC(C)C1C (stereo not given) | -17.5% |
| CCc1ccccc1OCC(=O)Nc1nnc(C2CC2)s1 | -2.82% |
| O=C(NCc1ccccc1Cl)C1CCCN1S(=O)(=O)c1ccc(F)cc1 (stereo not given) | 45.2% (active) |
| CCCN=C1N(C)C[C@@H]2[C@@H]3C(=O)N(Cc4ccccc4)C(=O)[C@@H]3[C@](C)(C(=O)OC)N12 | -3.21% |
| C=CCN1CCN(c2ccncc2S(=O)(=O)N2CCN(C)CC2)CC1 | -2.07% |
| Oc1c(Cl)cc(Cl)c(Cl)c1Cc1c(O)c(Cl)cc(Cl)c1Cl | 52.3% (active) |
| O=C(C1CC1)N1N=C2CCCCC2C1(O)C(F)(F)F (stereo not given) | 0.262% |
| COc1ccc(Cl)cc1NC(=O)CN(C)C(=O)c1cn(-c2ccccc2)nc1-c1cccs1 | 2.49% |
| Cc1cc(C)n(-c2nnc(N3CCN(c4ccccc4)CC3)nn2)n1 | -13.2% |
| COc1cccc(NC(=O)CN(C)C(=O)c2cc(Cl)nc3ccccc23)c1 | -0.28% |
| Cc1nc(SCc2ccc(F)cc2)c([N+](=O)[O-])[nH]1 | 2.2% |
